In the supplement of paper PMC13380429:

Tested on: Vero E6 infected with SARS-CoV-2
Assay: inhibition of SARS-CoV-2 cytopathic effect; higher = more antiviral protection, active = above 15
Details: 48 h

Measured: inhibition of SARS-CoV-2 cytopathic effect

CN(Cc1ccc(C(C)(C)C)cc1)Cc1cccc2ccccc12 [butenafine]
inactive: 1 nM 0.43% | 8.33 nM 3.81% | 100 nM 0.84% | 833.33 nM 2.62% | 10000 nM 4.56%

c1ccc2[nH]c(-c3cscn3)nc2c1 [tiabendazole]
inactive: 1 nM 2.1% | 8.33 nM 1.24% | 100 nM -0.24% | 833.33 nM 0.7% | 10000 nM -0.19%

CC(C)(C)NC(=O)[C@@H]1CN(Cc2cccnc2)CCN1C[C@@H](O)C[C@@H](Cc1ccccc1)C(=O)N[C@H]1c2ccccc2C[C@H]1O [indinavir]
inactive: 1 nM -3.73% | 8.33 nM -5.87% | 100 nM -9.09% | 833.33 nM -8.27% | 10000 nM -10.5%

CC(C)(C)NCC(O)COc1ccc(NC(=O)NC2CCCCC2)cc1 (stereo not given) [talinolol]
inactive: 1 nM 0.2% | 8.33 nM -2.2% | 100 nM -0.81% | 833.33 nM 0.83% | 10000 nM 0.7%

COc1cc2c(Nc3ccc(NC(=O)c4ccccc4)cc3)ncnc2cc1OCCCN1CCOCC1
inactive: 1 nM -0.39% | 8.33 nM 0.92% | 100 nM -0.95% | 833.33 nM 0.98% | 10000 nM 0.98%

N#C/C(=C\c1ccc(O)c(O)c1)C(=O)OCCc1cccs1
inactive: 1 nM 1.43% | 8.33 nM 1.78% | 100 nM 7.36% | 833.33 nM -1.53% | 10000 nM 1.2%

CCCCc1nc2cc(/C=C/C(=O)NO)ccc2n1CCN(CC)CC
inactive: 1 nM 2.32% | 8.33 nM -0.4% | 100 nM -5.57% | 833.33 nM -20.5% | 10000 nM -27.9%
